Compounds with a hit are over-represented: about 14% of the library has one in this group of screens.
USP17 block: inhibitors of human USP17 deubiquitinase | purified USP17, Ub-rhodamine cleavage fluorescence, 3 h | hit rate 6.5% among 47,000 | inhibition, % at 50 µM | Ubiquitin carboxyl-terminal hydrolase 17-like protein 5 (Homo sapiens), A8MUK1
USP28 inh: inhibitors of human USP28 deubiquitinase; Ubiquitin carboxyl-terminal hydrolase 28 (Homo sapiens), Q96RU2; purified USP28, Ub-rhodamine cleavage fluorescence, 30 min; inhibition, % at 25 µM; hit rate 3% among 47,000
Target sequence (Q96RU2 whole entry, looked up): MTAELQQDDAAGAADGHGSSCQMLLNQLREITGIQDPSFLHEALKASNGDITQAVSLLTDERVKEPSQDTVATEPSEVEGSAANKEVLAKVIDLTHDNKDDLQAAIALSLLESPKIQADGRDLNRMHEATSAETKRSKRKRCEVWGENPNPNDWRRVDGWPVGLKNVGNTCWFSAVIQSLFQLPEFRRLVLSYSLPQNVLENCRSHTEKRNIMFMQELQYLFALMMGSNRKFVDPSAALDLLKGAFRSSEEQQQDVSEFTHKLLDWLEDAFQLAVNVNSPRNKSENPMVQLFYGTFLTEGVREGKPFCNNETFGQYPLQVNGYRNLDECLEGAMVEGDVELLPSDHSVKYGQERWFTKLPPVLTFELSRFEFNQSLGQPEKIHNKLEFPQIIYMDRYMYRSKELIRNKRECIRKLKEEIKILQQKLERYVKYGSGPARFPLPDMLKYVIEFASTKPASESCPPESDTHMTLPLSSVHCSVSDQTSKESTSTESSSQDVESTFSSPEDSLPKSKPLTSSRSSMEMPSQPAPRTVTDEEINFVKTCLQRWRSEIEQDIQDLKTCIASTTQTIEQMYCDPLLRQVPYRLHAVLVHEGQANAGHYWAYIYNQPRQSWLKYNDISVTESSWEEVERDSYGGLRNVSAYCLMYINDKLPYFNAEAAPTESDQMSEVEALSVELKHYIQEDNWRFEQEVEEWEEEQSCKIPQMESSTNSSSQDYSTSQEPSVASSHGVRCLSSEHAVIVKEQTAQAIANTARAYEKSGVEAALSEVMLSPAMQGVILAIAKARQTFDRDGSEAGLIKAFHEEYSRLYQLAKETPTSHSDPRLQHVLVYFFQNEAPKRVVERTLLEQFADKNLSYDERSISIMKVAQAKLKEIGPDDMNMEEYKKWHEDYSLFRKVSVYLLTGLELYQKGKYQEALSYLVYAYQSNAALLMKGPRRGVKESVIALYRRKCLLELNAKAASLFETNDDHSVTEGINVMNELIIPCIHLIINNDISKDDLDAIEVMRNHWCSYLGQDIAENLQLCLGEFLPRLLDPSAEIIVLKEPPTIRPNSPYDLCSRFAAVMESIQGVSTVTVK
USP10 block: inhibitors of human USP10 deubiquitinase | hit rate 1.1% among 47,000 | AID 1645856, 2021 | Ubiquitin carboxyl-terminal hydrolase 10 (Homo sapiens), Q14694 | inhibition, % at 20 µM | purified USP10, Ub-rhodamine fluorescence, 60 min
USP30 block: inhibitors of human USP30 deubiquitinase. Ubiquitin carboxyl-terminal hydrolase 30 (Homo sapiens), Q70CQ3. purified USP30, Ub-rhodamine cleavage fluorescence. inhibition, % at 25 µM. hit rate 5.3% among 47,000. AID 1645860, 2021
USP8 block: inhibitors of human USP8 deubiquitinase; Ubiquitin carboxyl-terminal hydrolase 8 (Homo sapiens), P40818; purified USP8, Ub-rhodamine cleavage fluorescence, 30 min; inhibition, % at 20 µM; hit rate 4.2% among 47,000; AID 1645853, 2021
Of the large screens only hits and unclear results are named; the others gave an inactive call. No stated cut-off is given here; in the data, active means inhibition above about 30%; inactive means the rest.

COc1cccc(NC(=O)c2ccc3noc(-c4ccc(Cl)cc4)c3c2)c1	USP17 block 58
COc1ccc(-c2ccc(SCC(=O)Nc3ccc(F)cc3)nn2)cc1OC	USP8 block 83.1
CC(C)N(Cc1ccccc1)C(=O)C1CCN(C(=O)c2cccc(F)c2)CC1	none
Cc1ccc(C(=O)N2CCC3(CC2)CC2(CO3)Nc3ccccc3-n3cccc32)cn1 (configuration not stated)	USP8 block 67
COc1ccc(Cn2cnc3c([nH]c4ccc(Br)cc43)c2=O)cc1	USP17 block 61
Cc1ccc2nc(N3C(=O)c4oc5ccccc5c(=O)c4C3c3ccco3)sc2c1 (configuration not stated)	none
Cc1cccc(C(=O)Nc2nnc(Cc3cn(C)c4ccccc34)s2)c1	USP8 block 34
CCOC(=O)N1CCN(c2cc(C(C)C)nc3nc(-c4cccnc4)nn23)CC1	USP30 block 32.9
O=C(CN1C(=O)c2ccccc2OC(c2ccccc2)C1=O)c1ccc2c(c1)OCCO2 (configuration not stated)	none
COc1cc2c(cc1OC)CN(c1ncnc3scc(-c4ccccc4)c13)CC2	USP8 block 36.9
CC(=O)Nc1ccc(-c2nc(Cn3cc(C)cn3)c(C)o2)cc1	USP28 inh 33
COc1cc(CC(=O)Nc2cc(S(=O)(=O)N3CCOCC3)ccc2N2CCOCC2)cc(OC)c1OC	none
CCCOC(=O)c1cc(NC(=O)c2ccc(OCC)c(Cl)c2)ccc1N1CCOCC1	USP28 inh 49
CCn1c(COc2ccc3c(c2)OCO3)nnc1SCc1ccc([N+](=O)[O-])cc1	none
O=C(Cn1c(=O)n(Cc2ccc3c(c2)OCO3)c(=O)c2ncccc21)NCc1ccco1	USP17 block 49
O=S1(=O)CCN(CC2CCCO2)c2c(Oc3ccc(F)cc3)nc(F)c(Cl)c21 (configuration not stated)	USP17 block 33.7, USP8 block 70.3
N#Cc1ccc(NC(=O)Nc2cccn(Cc3ccccc3Br)c2=O)cc1	USP17 block 81, USP28 inh 63, USP10 block 51, USP30 block 30, USP8 block 90
CC(C)NC(=O)CN1CCC2(CCC1=O)CC(=O)c1ccccc1O2 (configuration not stated)	none
CSc1cccc(NC(=O)c2cc(-c3cccnc3)n[nH]2)c1	USP17 block 79, USP28 inh 53, USP30 block 65, USP8 block 97
CCOC(=O)c1cnc2c(cnn2C)c1NCc1cccc(C(F)(F)F)c1	USP30 block 41, USP8 block 37
O=C(O)c1cccc(NC(=O)C2c3ccccc3Oc3ccccc32)c1	none
COCCNC(=O)c1c[nH]c2ccc(S(=O)(=O)N(CCCN3CCOCC3)Cc3ccco3)cc2c1=O	none
Cc1ncc(-c2ccc3c(c2)OCO3)c(-c2nccs2)n1	none
O=C(Cn1c(NCCO)nc2ccccc21)NCC1CCCO1 (configuration not stated)	none
NC(=O)C1CCN(CCOc2ccc(-c3[nH]ncc3-c3ccc(Cl)cc3)c(O)c2)CC1	USP8 block 77
COc1ccc(CNC(=O)COc2ccccc2-c2nnc(-c3ccccc3)o2)c(OC)c1	none
O=C(NC1CCCC1)c1cccc(NC(=O)c2nsc3ccccc23)c1	USP17 block 31 (no result: USP28 inh, USP30 block)
COc1cc(NC(=O)CCC(=O)Nc2ccc3nc(N4CCOCC4)cc(C)c3c2)cc(OC)c1OC	none
CC1=C(C(=O)Nc2ccccc2)C(c2cccc(OCc3ccc(F)cc3)c2)n2ncnc2N1 (configuration not stated)	none
CC(=O)C1=C(O)[C@@]2(O)C(=O)c3c(c(C)c4ccc(C)c(O)c4c3O)C[C@H]2[C@@H](N)C1=O	USP17 block 49, USP28 inh 66
CC(=O)NC(Cc1ccccc1)C(=O)NC1CCN(c2nc(C)cc(C)c2C#N)CC1 (configuration not stated)	none
COc1cccc(NC(=O)COc2cccc(-n3cnnn3)c2)c1	none
COc1ccc(Cl)cc1NC(=O)c1ccc(S(=O)(=O)N2CCN(C)CC2)cc1	none
COc1ccc(CCNC(=O)C23CC4CC(CC(C4)C2)C3)cc1OC	none
O=C(Cn1nc(C2CC2)cc1C(=O)N1CCCC1)NCc1ccc(F)cc1	none
O=C(CC(c1cccc(F)c1)n1cccc1)Nc1ccc2c(c1)OCO2 (configuration not stated)	USP8 block 44.8
COc1ccc2c(c1)c1ncn(CCCn3ccnc3)c(=O)c1n2C	none
O=C(Oc1ccc(-c2nccc(-c3cccs3)n2)cc1)c1ccco1	USP17 block 49, USP8 block 36
COc1ccc(NS(=O)(=O)c2cc(NC(=O)CCc3ccccc3)ccc2N2CCOCC2)cc1	none
Cc1oc2ncnc(Oc3ccccc3F)c2c1C	none
Cc1cc2c3c([nH]c2cc1S(=O)(=O)NCCc1ccccc1)CC(C)(C)CC3=O	none
c1ccc2c(c1)nc(NC1CC1)c1nncn12	none
Cc1cccc(NC(=O)Cn2c(=O)n(-c3cc(C)cc(C)c3)c(=O)c3sccc32)c1	none
Cc1nccc(N2CCC3(CC2)NC(=O)N(C)C3=O)n1	none
Cc1ncc(-c2ccccn2)c(-c2ccc(CNC(=O)CCN3CCOCC3)cc2)n1	none
Cc1cc(C)c(NC(=O)Cc2sc(Nc3ccc(C)c(C)c3)nc2O)c(C)c1	USP10 block 35.4, USP8 block 67.3
Cc1cc(N2CCCCC2)nc2ccc(NC(=O)c3ccncc3)cc12	USP28 inh 38
Cc1nc(-c2noc3ccc(C(=O)NCCc4cccnc4)cc23)co1	none
COc1cccc(CNC(=O)c2ccc3noc(-c4ccc(C)cc4)c3c2)c1	none
Cc1nc(-c2noc3ccc(C(=O)Nc4cccnc4C)cc23)cs1	none
O=c1c2ccccc2nc(N2CCN(Cc3ccccc3)CC2)n1-c1ccccc1	none
CCCN1C(=O)CCc2cc(NC(=O)c3ccccc3)ccc21	none
COc1ccc(C2NC3=NCN(C(C)C)CN3c3nc4ccccc4n32)cc1 (configuration not stated)	USP30 block 33.2
Cc1ccc(C(=O)N2CCCn3c(CN4CCCCC4)nnc3C2)cc1F	none
CCN1C(=O)c2cccnc2Sc2cc(NC(=O)c3ccc(Cl)s3)ccc21	USP28 inh 51
COc1ccc(-c2cc3c(=O)n(CC(=O)NCc4ccccc4)ncn3n2)cc1	USP30 block 43
Cc1cc(C)cc(N(CCC(=O)Nc2ccc(N3CCOCC3)cc2)S(=O)(=O)c2ccc(Cl)cc2)c1	USP17 block 32, USP30 block 41, USP8 block 32
Fc1ccc(Nc2nc(-c3ccccn3)nc3ccccc23)cc1	USP17 block 39, USP30 block 31
CCn1c(=O)c(NCc2ccc(Cl)cc2)nc2ccncc21	USP17 block 47.8, USP30 block 34.3

Bioassay records as filed in PubChem.
